# Source: PubChem BioAssay (NCI)
# Several values for one entry are separate records, joined by “and”; a condition that tells them apart may be missing. Equal entries are not always repeated. About 79,000 compounds went through this panel and 15% of them were active in at least one assay; those are over-represented in the sample as a whole. A structure can be active in one record and inactive in another. Activity calls are given as the source filed them. No stated cut-off is given here; in the data, active means growth inhibition above about 70%; inactive means the rest.
# Experiments:
# [1] = NCI Yeast Anticancer Drug Screen. Data for the rad52 strain (AID 147);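 further: 0% = growth of vehicle-treated control cultures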; settings: S. cerevisiae rad52 mutant growth inhibition, stronger effect = higher value
# How it was run: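 Compounds are applied to a genetically defined yeast strain lacking normal DNA damage repair, and inhibition of growth is expressed relative to cultures given vehicle only.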
# [2] = NCI Yeast Anticancer Drug Screen. Data for the wt1 strain (AID 149);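 further: 0% = growth of vehicle-treated wt1 cultures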; settings: S. cerevisiae wt1 strain (SPY 50644) growth inhibition, stronger effect = higher value
# How it was run: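 Vehicle-normalised growth inhibition; strain wt1; compound exposure.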
# [3] = NCI Yeast Anticancer Drug Screen. Data for the rad50EPP+ strain (AID 151);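 further: 0% = growth of vehicle-treated control cultures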; settings: S. cerevisiae rad50 mutant strain, stronger effect = higher value
# How it was run: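 Compounds were applied to the rad50EPP+ yeast strain, which bears a defined DNA repair alteration, and growth inhibition was determined relative to vehicle-treated cultures.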
# [4] = NCI Yeast Anticancer Drug Screen. Data for the mgt1 strain (AID 153); settings: S. cerevisiae mgt1 mutant growth inhibition, stronger effect = higher value
# How it was run: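 Strain: mgt1 yeast, one of a set carrying defined DNA damage repair or cell cycle control alterations. Compound-treated growth compared with vehicle.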
# [5] = NCI Yeast Anticancer Drug Screen. Data for the rad50 strain (AID 155);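 further: 0% = growth of vehicle-only cultures of the same strain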; settings: S. cerevisiae rad50 strain growth inhibition, stronger effect = higher value
# How it was run: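 A DNA repair-deficient yeast mutant serves as the test organism; compound-induced growth inhibition is calculated against vehicle-treated cells.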
# [6] = NCI Yeast Anticancer Drug Screen. Data for the mec2-1 strain (AID 157); settings: S. cerevisiae mec2-1 strain, stronger effect = higher value
# How it was run: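 Strain: mec2-1 (DNA repair/cell cycle alteration). Compound exposure, then growth measured; inhibition expressed relative to vehicle.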
# [7] = NCI Yeast Anticancer Drug Screen. Data for the rad14 strain (AID 159);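 further: 0% = growth of vehicle-treated control cultures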; settings: S. cerevisiae rad14 strain growth inhibition, stronger effect = higher value
# How it was run: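 Vehicle-treated cultures served as the baseline for growth inhibition of a DNA repair-mutant yeast strain exposed to each compound.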
# [8] = NCI Yeast Anticancer Drug Screen. Data for the sgs1 mgt1 strain (AID 161);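 further: 0% = growth of cultures given vehicle only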; settings: S. cerevisiae sgs1 mgt1 strain, stronger effect = higher value
# How it was run: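 Mutant yeast exposed to compound; growth scored against vehicle-only wells.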
# [9] = NCI Yeast Anticancer Drug Screen. Data for the CLN2oe strain (AID 163);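 further: 0% = growth of vehicle-only control cultures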; settings: S. cerevisiae CLN2oe strain, stronger effect = higher value
# How it was run: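 Growth of a genetically modified yeast strain is measured after compound exposure and compared with cultures given vehicle alone.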
# [10] = NCI Yeast Anticancer Drug Screen. Data for the cln2 rad14 strain (AID 165);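 further: 0% = growth equal to vehicle treated cultures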; settings: S. cerevisiae cln2 rad14 strain, stronger effect = higher value
# How it was run: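 Compounds are applied to the cln2 rad14 yeast strain, and growth is then compared with that of vehicle-treated cultures to give inhibition.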
# [11] = NCI Yeast Anticancer Drug Screen. Data for the bub3 strain (AID 167); settings: S. cerevisiae bub3 mutant strain, stronger effect = higher value
# How it was run: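 Inhibition values come from growth of compound-treated mutant yeast normalised to vehicle-treated controls.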
# [12] = NCI Yeast Anticancer Drug Screen. Data for the wt2 strain (AID 169);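 further: 0% = growth of vehicle-treated yeast cultures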; settings: S. cerevisiae wt2 strain growth inhibition, stronger effect = higher value
# How it was run: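 This strain belongs to a panel of yeast strains with defined genetic alterations in DNA damage repair or cell cycle control. Compounds are applied, and growth inhibition is measured against vehicle-treated cultures.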
# [13] = NCI Yeast Anticancer Drug Screen. Data for the mlh1 strain (AID 171);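 further: 0% = growth of vehicle-treated control cultures of the same strain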; settings: S. cerevisiae mlh1 strain growth inhibition, stronger effect = higher value
# How it was run: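 Growth of the mutant yeast strain after compound exposure, expressed as inhibition relative to vehicle-only controls.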
# [14] = NCI Yeast Anticancer Drug Screen. Data for the sgs1 strain (AID 173);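 further: 0% = growth of vehicle-only control cultures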; settings: S. cerevisiae sgs1 mutant, stronger effect = higher value
# How it was run: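 Growth of a yeast strain bearing a defined genetic alteration is measured after compound treatment. Inhibition is expressed relative to vehicle-only controls.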
# [15] = NCI Yeast Anticancer Drug Screen. Data for the mlh1 rad18 strain (AID 175); settings: S. cerevisiae mlh1 rad18 strain growth inhibition, stronger effect = higher value
# How it was run: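 Read-out is yeast growth inhibition, calculated against vehicle-only controls. The compound was applied to a strain engineered with DNA damage repair alterations.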
# [16] = NCI Yeast Anticancer Drug Screen. Data for the rad18 strain (AID 177); settings: S. cerevisiae rad18 mutant growth inhibition, stronger effect = higher value
# How it was run: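 Growth of the mutant yeast strain after compound exposure, normalised to vehicle-only cultures.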
# [17] = at 5.0 µM (retest, dose inferred, filed as 0.5)
# [18] = at 50.0 µM (retest, dose inferred, filed as 5.0)
compound,measurement,setting,value
c1ccc2[nH]c(-c3cscn3)nc2c1,growth inhibition,[1]; at 1.2 µM,-3% (inactive)
same,growth inhibition,[1]; at 3.7 µM,-3% (inactive)
same,growth inhibition,[1]; at 11.0 µM,-3% (inactive)
same,growth inhibition,[1]; at 33.0 µM,2% (inactive)
same,growth inhibition,[1]; at 100.0 µM,-1% (inactive)
same,growth inhibition,[2]; at 1.2 µM,-1% (inactive)
same,growth inhibition,[2]; at 3.7 µM,-3% (inactive)
same,growth inhibition,[2]; at 11.0 µM,-2% (inactive)
same,growth inhibition,[2]; at 33.0 µM,-5% (inactive)
same,growth inhibition,[2]; at 100.0 µM,-4% (inactive)
same,growth inhibition,[3]; at 1.2 µM,0% (inactive)
same,growth inhibition,[3]; at 3.7 µM,0% (inactive)
same,growth inhibition,[3]; at 11.0 µM,3% (inactive)
same,growth inhibition,[3]; at 33.0 µM,16% (inactive)
same,growth inhibition,[3]; at 100.0 µM,29% (inactive)
same,growth inhibition,[4]; at 1.2 µM,-2% (inactive)
same,growth inhibition,[4]; at 3.7 µM,-2% (inactive)
same,growth inhibition,[4]; at 11.0 µM,-5% (inactive)
same,growth inhibition,[4]; at 33.0 µM,-5% (inactive)
same,growth inhibition,[4]; at 100.0 µM,-7% (inactive)
same,growth inhibition,[5]; at 1.2 µM,-2% (inactive)
same,growth inhibition,[5]; at 3.7 µM,3% (inactive)
same,growth inhibition,[5]; [17],-19% (inactive)
same,growth inhibition,[5]; at 11.0 µM,-1% (inactive)
same,growth inhibition,[5]; at 33.0 µM,4% (inactive)
same,growth inhibition,[5]; [18],-2% (inactive)
same,growth inhibition,[5]; at 50.0 µM,-4.2% (inactive) and 39.9% (inactive)
same,growth inhibition,[5]; at 100.0 µM,11% (inactive)
same,growth inhibition,[6]; at 1.2 µM,-2% (inactive)
same,growth inhibition,[6]; at 3.7 µM,-8% (inactive)
same,growth inhibition,[6]; [17],-12% (inactive)
same,growth inhibition,[6]; at 11.0 µM,-3% (inactive)
same,growth inhibition,[6]; at 33.0 µM,-6% (inactive)
same,growth inhibition,[6]; [18],4% (inactive)
same,growth inhibition,[6]; at 50.0 µM,7.6% (inactive) and 38.2% (inactive)
same,growth inhibition,[6]; at 100.0 µM,-8% (inactive)
same,growth inhibition,[7]; at 1.2 µM,-4% (inactive)
same,growth inhibition,[7]; at 3.7 µM,-5% (inactive)
same,growth inhibition,[7]; at 11.0 µM,-3% (inactive)
same,growth inhibition,[7]; at 33.0 µM,-5% (inactive)
same,growth inhibition,[7]; at 100.0 µM,-2% (inactive)
same,growth inhibition,[8]; [17],-3% (inactive)
same,growth inhibition,[8]; [18],13% (inactive)
same,growth inhibition,[8]; at 50.0 µM,-4% (inactive) and -3% (inactive)
same,growth inhibition,[9]; at 1.2 µM,-7% (inactive)
same,growth inhibition,[9]; at 3.7 µM,-3% (inactive)
same,growth inhibition,[9]; at 11.0 µM,-7% (inactive)
same,growth inhibition,[9]; at 33.0 µM,-11% (inactive)
same,growth inhibition,[9]; at 100.0 µM,-19% (inactive)
same,growth inhibition,[10]; [17],-25% (inactive)
same,growth inhibition,[10]; [18],-24% (inactive)
same,growth inhibition,[10]; at 50.0 µM,-19.7% (inactive) and 32.1% (inactive)
same,growth inhibition,[11]; at 1.2 µM,6% (inactive)
same,growth inhibition,[11]; at 3.7 µM,8% (inactive)
same,growth inhibition,[11]; [17],5% (inactive)
same,growth inhibition,[11]; at 11.0 µM,12% (inactive)
same,growth inhibition,[11]; at 33.0 µM,36% (inactive)
same,growth inhibition,[11]; [18],56% (inactive)
same,growth inhibition,[11]; at 50.0 µM,33.4% (inactive) and 84.8% (active)
same,growth inhibition,[11]; at 100.0 µM,70% (active)
same,growth inhibition,[12]; at 1.2 µM,-3% (inactive)
same,growth inhibition,[12]; at 3.7 µM,-3% (inactive)
same,growth inhibition,[12]; at 11.0 µM,-6% (inactive)
same,growth inhibition,[12]; at 33.0 µM,-5% (inactive)
same,growth inhibition,[12]; at 100.0 µM,0% (inactive)
same,growth inhibition,[13]; at 1.2 µM,-2% (inactive)
same,growth inhibition,[13]; at 3.7 µM,-2% (inactive)
same,growth inhibition,[13]; at 11.0 µM,-7% (inactive)
same,growth inhibition,[13]; at 33.0 µM,-3% (inactive)
same,growth inhibition,[13]; at 100.0 µM,11% (inactive)
same,growth inhibition,[14]; at 1.2 µM,-1% (inactive)
same,growth inhibition,[14]; at 3.7 µM,-3% (inactive)
same,growth inhibition,[14]; at 11.0 µM,-1% (inactive)
same,growth inhibition,[14]; at 33.0 µM,-3% (inactive)
same,growth inhibition,[14]; at 100.0 µM,-2% (inactive)
same,growth inhibition,[15]; [17],14% (inactive)
same,growth inhibition,[15]; [18],1% (inactive)
same,growth inhibition,[15]; at 50.0 µM,-37% (inactive) and 39.7% (inactive)
same,growth inhibition,[16]; at 1.2 µM,-1% (inactive)
same,growth inhibition,[16]; at 3.7 µM,-3% (inactive)
same,growth inhibition,[16]; at 11.0 µM,-2% (inactive)
same,growth inhibition,[16]; at 33.0 µM,3% (inactive)
same,growth inhibition,[16]; at 100.0 µM,18% (inactive)
